Reference: PubChem BioAssay AID463190 (Sanford-Burnham Center for Chemical Genomics, 2010)
Screen size: about 330,000 compounds; about 7,300 (2.2%) were called active. Only a selection was taken, and actives are over-represented in it overall. Values without a mark were called inactive.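 The calls were made as follows: active = inhibition of at least 40%; inactive = the rest.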

Experiment: growth inhibition of tim10-1 ts yeast – luminescence, uHTS, primary screen (AID 463190);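 also: mutant grown at 25 °C; 0% = DMSO wells with yeast and 100% = wells holding no yeast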
Settings: S. cerevisiae tim10-1 ts strain growth, BacTiter-Glo, 24 h; at 20 µM; stronger effect = higher value
`CC(C)(C)c1ccc(C(=O)NCc2ccco2)cc1` gave an inhibition of 15.4%.
In the case of `Cn1cnc(S(=O)(=O)Nc2ccc3c(c2)OCCO3)c1`, the inhibition is reported as -19.7%.
For `COc1ccc2oc(-c3cccc(NC(=O)CSc4ccc(Cl)cc4)c3)nc2c1`, the inhibition was 21.6%.
In the case of `Cc1ccc(-c2cn3cc([N+](=O)[O-])ccc3n2)cc1`, the inhibition is reported as -1.69%.
`COc1ccc(CCNC(=O)C(=O)Nc2ccc3nc4n(c(=O)c3c2)CCCCC4)cc1OC` showed an inhibition of 9.06%.
With `O=C1c2ccccc2S(=O)(=O)N1CC(O)Cn1c2ccccc2c2ccccc21` (centres undefined) the inhibition was 60.7% (active).
For `C=CCOc1ccc(/C=N/n2cncn2)cc1OC`, the inhibition was 6.25%.
`O=C(CCNC(=O)c1ccccc1)Nc1nc2ccccc2s1` gave an inhibition of -11%.
In the case of `COC(=O)c1cc(S(=O)(=O)N2CCN(c3cc(C)ccc3C)CC2)c[nH]1`, the inhibition is reported as 41.6% (active).
`c1ccc(-c2cc(-c3ccccc3)[nH]n2)cc1` showed an inhibition of 7%.
For `CCOC(=O)c1c(CN2CCOCC2)n(-c2ccccc2)c2ccc(O)cc12`, the inhibition was 45% (active).
In the case of `COc1ccccc1C1CCN(c2ccc([N+](=O)[O-])cn2)CC1`, the inhibition is reported as 14.4%.
In the case of `O=S(=O)(Nc1cc(Cl)ccc1N1CCOCC1)c1ccccc1Cl`, the inhibition is reported as 12%.
In the case of `CCOC(=O)CSc1nc2c(c(=O)n(Cc3ccccc3Cl)c(=O)n2C)n1C`, the inhibition is reported as 47.6% (active).
`COC(C[C@@H]1O[C@@H]1C(=O)[C@H](C)OCc1ccccc1)OC` gave an inhibition of -17.2%.
`Cc1ccc2c(c1)nnc1nnc(SCC(=O)O)n12` gave an inhibition of -10.5%.
In the case of `O=C(CC(O)(C(F)(F)F)C(F)(F)F)Nc1ccc(Cl)c(Cl)c1`, the inhibition is reported as 85.2% (active).
In the case of `CN1CCN(S(=O)(=O)c2ccc(N3CCN(S(=O)(=O)c4cccs4)CC3)nc2)CC1`, the inhibition is reported as -3.27%.
`O=C(NCc1ccco1)c1nc2ncccn2n1` gave an inhibition of 1.9%.
For `O=C(NCC1CCCO1)c1cc2c(s1)CCCC2` (centres undefined), the inhibition was -4.36%.
For `FC(F)(F)c1nnc2c3ccccc3c(Cl)nn12`, the inhibition was 17.8%.
In the case of `O=C(ON=C1CCN(S(=O)(=O)c2ccccc2)CC1)c1ccc(Cl)cc1`, the inhibition is reported as 65.8% (active).
`Nn1c(SCC(=O)NC2CCCC2)nnc1-c1ccccc1F` gave an inhibition of -11.7%.
In the case of `CCOc1cccc(-c2nn3c(-c4ccccn4)nnc3s2)c1`, the inhibition is reported as 42% (active).
For `COc1ccc(CCNc2cc(C)nc3c(-c4ccc(Cl)cc4)c(C)nn23)cc1OC`, the inhibition was 43.9% (active).
Compound `O=C(Nc1ccncc1)c1ccc(Cl)c([N+](=O)[O-])c1` has an inhibition of -50.2%.
`O=C(/C=C/c1ccc(N2CCOCC2)cc1)c1ccccc1` showed an inhibition of 36.1%.
In the case of `COc1cc(C(=O)Nc2nccs2)cc(OC)c1OC`, the inhibition is reported as 43.9% (active).
For `O=C(CN1CCN(c2ccc(F)cc2)CC1)Nc1ccccc1`, the inhibition was 11.6%.
Work on `O=[N+]([O-])c1ccccc1S(=O)(=O)Nc1cccc2cccnc12` yielded an inhibition of 34.8%.
For `COc1ccc(N(C)C(=O)C2CCN(S(=O)(=O)c3cccc4nsnc34)CC2)cc1`, the inhibition was 6.33%.
With `O=C(N/N=C/c1ccc(OCC2COCCO2)cc1)c1ccc(Br)cc1` (centres undefined) the inhibition was -0.668%.
Work on `COCC(=O)Nc1c(I)c(C(=O)NCC(O)CO)c(I)c(C(=O)N(C)CC(O)CO)c1I` (centres undefined) yielded an inhibition of 6%.
In the case of `O=C(C1CCC(=O)N(C2CC2)C1)N1CCN(c2ccc(Cl)cc2)CC1` (centres undefined), the inhibition is reported as -6.67%.
Compound `O=C(CC1NCCc2ccccc21)Nc1cccc(Cl)c1` (centres undefined) has an inhibition of 34.9%.
`CC(=O)NS(=O)(=O)c1ccc2c(c1)Cc1cc(S(=O)(=O)NC(C)=O)ccc1-2` showed an inhibition of -1.53%.
`O=C(c1ccccn1)c1ncc(C(F)(F)F)cc1Cl` gave an inhibition of 7.58%.
`CC(C)Oc1ccc(Cc2n[nH]c(=S)n2Cc2ccccc2)cc1Cl` showed an inhibition of -6.21%.
In the case of `COc1ccc(S(=O)(=O)N2CCN(CC(=O)N3CCOCC3)CC2)cc1OC`, the inhibition is reported as -6.09%.
With `CN(C)CCCN(C(=O)c1ccc(S(=O)(=O)N2CCCCCC2)cc1)c1nc2cc3c(cc2s1)OCCO3` the inhibition was 27.4%.
Compound `Cc1nc(SC(C)C)[nH]c(=O)c1Cc1ccccc1` has an inhibition of 18.7%.
For `COc1cc(/C=C2/C(=O)ON=C2C)ccc1OCc1cccc(F)c1`, the inhibition was 9.41%.
For `Cc1sc2nc(CC(N)=O)[nH]c(=O)c2c1-c1ccccc1`, the inhibition was 6.26%.
Compound `CC(=O)NNC(=O)c1csc(Cc2c(Cl)sc3ccc(Cl)cc23)n1` has an inhibition of 23.3%.
For `CCc1nnc(NC(=O)CSc2nnc(-c3ccncc3)n2Cc2ccccc2)s1`, the inhibition was 10.1%.
For `NS(=O)(=O)c1ccc(CCNC(=O)c2nc(CS(=O)(=O)c3ccc(Cl)cc3)no2)cc1`, the inhibition was -1.2%.
`COc1cc(/C=N/NC(=O)c2ccc(N3CCCC3=O)cc2)ccc1O` gave an inhibition of 13.5%.
Compound `CCc1cccc2c(C=C(C#N)C#N)cn(CC(=O)N3CCCCC3)c12` has an inhibition of 18%.
`CCCNC(=O)c1ccc(N2CCC3(CC2)CC(c2ccc(Cl)cc2)=NO3)c([N+](=O)[O-])c1` showed an inhibition of 7.65%.
Compound `COc1cccc(/C=C/C(=O)OCC(=O)N2CCN(c3ccccc3)CC2)c1` has an inhibition of 17.4%.
With `O=C(CSc1ncn[nH]1)Nc1ccc(Br)cc1Br` the inhibition was -12.6%.
Compound `CCOC(=O)N1CCC(NC(=O)C(NS(=O)(=O)c2ccc3c(c2)CCN3C(=O)CC)C(C)C)CC1` (centres undefined) has an inhibition of -1.74%.
In the case of `O=S(=O)(c1ccc(Cl)cc1)c1nc(-c2ccco2)oc1N1CCCCC1`, the inhibition is reported as 26.4%.
For `COc1ccc(-c2nc3cnccn3c2NC(C)(C)CC(C)(C)C)cc1O`, the inhibition was 32.9%.
In the case of `CC(Nc1nc(C(F)(F)F)nc2ccccc12)c1cccs1` (centres undefined), the inhibition is reported as 42.6% (active).
In the case of `O=C(CCc1nc2ccccc2c(=O)[nH]1)OCC(=O)c1cccc(Cl)c1`, the inhibition is reported as 18.5%.
With `Cc1ccc(Cl)c(NC(=O)CN2CCN(C=O)CC2)c1` the inhibition was -10.1%.
With `CC(C)(C)NC(=O)NC(=O)COC(=O)CCC1CCCCC1` the inhibition was 40.3% (active).
Work on `CC(OC(=O)c1ccccc1N1C(=O)C2C3CCC(C3)C2C1=O)C(=O)c1ccccc1` (centres undefined) yielded an inhibition of 22.1%.
`CC(=O)c1ccc(Cc2ncc(C(F)(F)F)cc2Cl)s1` gave an inhibition of 3.28%.
With `O=C(NC1CCCCCC1)c1cccnc1Sc1ccc(Cl)cc1` the inhibition was 17.4%.
For `Cc1cc(SCc2c(F)cccc2Cl)nc(=O)[nH]1`, the inhibition was 6.52%.
For `CC1CCN(C(=O)c2ccc(CSc3ccc(Cl)cc3)cc2)CC1`, the inhibition was 24.5%.
`O=C(CNC(=O)c1ccccc1)Oc1ccc([N+](=O)[O-])cc1` gave an inhibition of 3.17%.
`COc1ccc(CN2C(=O)C(C)S/C2=N/N=C/c2ccco2)cc1` (centres undefined) showed an inhibition of 19.3%.
For `COc1ccc(CNC(=O)COc2ccccc2C(=O)c2cnn(-c3ccccc3)c2)cc1OC`, the inhibition was 4.14%.
Work on `COC(=O)c1ccc(CNC(=O)C2CCC(=O)N(Cc3cccc(F)c3)C2)cc1` (centres undefined) yielded an inhibition of -22.8%.
Work on `CC(C)N(C(=O)CN1CCN(S(=O)(=O)c2ccc(Br)s2)CC1)C(C)C` yielded an inhibition of 16.4%.
For `CCN(CC)S(=O)(=O)c1ccc(N2CCCC2)c(NC(=O)c2ccc([N+](=O)[O-])o2)c1`, the inhibition was 31.3%.
Compound `CCOC(=O)c1ccc(N2C(=O)CC(N3CC(C)OC(C)C3)C2=O)cc1` (centres undefined) has an inhibition of 29.9%.
With `O=C1CSC(=S)N1c1ccc(Cl)c(Cl)c1` the inhibition was 42% (active).
In the case of `C=CCNC(=O)c1ccccc1SCc1c(C)noc1C`, the inhibition is reported as 18%.
In the case of `CC(C)(CCl)C(=O)Nc1ccc(Sc2ccc(F)cc2)cc1`, the inhibition is reported as 53.5% (active).
In the case of `CCO[C@H]1OC(C(=O)O)=C[C@@H](C2CCCCC2)[C@@H]1CCCO`, the inhibition is reported as -21.3%.
Work on `CC(=O)Nc1ccc(S(=O)(=O)Nc2ccc(N3CCCCC3)cc2)cc1` yielded an inhibition of 3.03%.
For `NS(=O)(=O)c1ccc(NC(=S)Nc2ccc(Br)c(Cl)c2)cc1`, the inhibition was 55.7% (active).
For `O=C(NCC1CCCO1)C1CCN(C2CCN(C(=O)C3CCCCC3)CC2)CC1` (centres undefined), the inhibition was -2.3%.
For `Cc1cccc(NC(=O)Nc2cccc(Oc3c(F)c(F)c(F)c(F)c3F)c2)c1`, the inhibition was 21.3%.
Work on `CCN(CC(=O)NCc1ccco1)S(=O)(=O)c1ccc(F)cc1` yielded an inhibition of -17.2%.
For `CC(=O)Nc1ccc(/C=C/C(=O)c2ccccc2)cc1`, the inhibition was 51.4% (active).
In the case of `CN(Cc1ccccc1)CC(O)COc1ccc(CNCc2cc3ccccc3s2)cc1` (centres undefined), the inhibition is reported as -10.1%.
In the case of `N/C(=N\OC(=O)CCC1CCCCC1)c1ccccn1`, the inhibition is reported as 47.6% (active).
With `CC(C)Oc1ccc(C(CC(=O)N2CCOCC2)C(C)C)cc1` (centres undefined) the inhibition was 1.61%.
`CCCc1cc(=O)[nH]c(SCC(=O)Nc2sc3c(c2C#N)CCCC3)n1` gave an inhibition of 6.17%.
For `Cc1ccc(Sc2cc(N3CCOCC3)nc(-c3ccccc3)n2)cc1`, the inhibition was 20.9%.
`Cc1ccc(CS(=O)(=O)c2ncc(Cl)c(C(=O)Nc3nnc(C)s3)n2)cc1` gave an inhibition of 20.6%.
`O=C1CCc2cc(S(=O)(=O)Nc3ccc(C(F)(F)F)cc3)cc3c2N1CC3` gave an inhibition of 4.21%.
In the case of `CSc1nnc(NC(=O)c2nc(S(=O)(=O)Cc3ccc(C)cc3)ncc2Cl)s1`, the inhibition is reported as 41% (active).
For `CCN(CCn1cccn1)Cc1cn[nH]c1-c1ccc(OC)cc1F`, the inhibition was 6.84%.
With `O=C(NC(=S)NC1CCCCC1)c1ccc(Cl)cc1` the inhibition was 34.7%.
In the case of `COC(=O)/C(C#N)=C/c1occc1C`, the inhibition is reported as -13.8%.
Compound `CC1(c2nnc(-c3ccncc3)o2)CC(c2cccnc2)=NO1` (centres undefined) has an inhibition of -5.58%.
With `O=S(=O)(c1ccc(Br)cc1)c1nc(-c2ccccc2)oc1N1CCOCC1` the inhibition was 19.8%.
`Cc1ccc2c(c1)c1ncn(CCC3=CCCCC3)c(=O)c1n2C` gave an inhibition of 22.5%.
